Screens as filed in PubChem BioAssay.
D2 PAM-1: positively modulates the human D2 dopamine receptor allosterically; potentiation, % at 10 µM; HEK293 T-REx D2, calcium flux, EC20 dopamine potentiation; P14416; actives 0.34% (n = 340,000); AID 485347;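 active = potentiation over 3 SD above the plate norm, cut at about 30% in these data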; also: 0% is about no effect
Target sequence (P14416 whole entry, looked up): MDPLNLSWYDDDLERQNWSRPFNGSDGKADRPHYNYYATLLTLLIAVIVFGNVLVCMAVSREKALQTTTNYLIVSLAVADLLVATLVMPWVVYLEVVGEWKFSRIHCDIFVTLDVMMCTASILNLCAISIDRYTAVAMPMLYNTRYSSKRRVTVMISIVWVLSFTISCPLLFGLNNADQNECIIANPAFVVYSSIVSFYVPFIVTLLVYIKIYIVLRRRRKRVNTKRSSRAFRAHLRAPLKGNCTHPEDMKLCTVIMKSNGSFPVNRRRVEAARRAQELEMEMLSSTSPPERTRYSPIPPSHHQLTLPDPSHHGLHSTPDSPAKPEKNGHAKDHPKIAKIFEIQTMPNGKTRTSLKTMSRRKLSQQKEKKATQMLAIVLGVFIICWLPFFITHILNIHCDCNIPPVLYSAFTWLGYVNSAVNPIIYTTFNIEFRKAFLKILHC
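Primary screen. Calcium kinetics in induced HEK293 T-REx D2 cells: compound pre-addition 180 s, EC20 dopamine, 180 s more.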
D2 antagonist: antagonizes the human D2 dopamine receptor; P14416; HEK293 TREx D2 cells, calcium flux, dopamine EC80; inhibition, % at 10 µM; actives 2% (n = 340,000); in the data active = inhibition above about 30%; inactive = below that, where a call was filed; also: 0% is about no effect
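Tetracycline-induced HEK293 T-REx cells expressing D2 force-coupled to calcium signalling were dye-loaded, exposed to compound for 180 s, then challenged with an EC80 of dopamine; calcium flux was followed kinetically for a further 180 s.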
D2 ag-1: agonists of human D2 dopamine receptor; activation, % at 2 µM; actives 0.53% (n = 340,000); HEK293 T-REx D2 cells, calcium flux agonist mode; AID 485358;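 active = activation over 3 SD above normal in the single-dose calcium agonist read, cut at about 30% in these data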; also: 0% is about no effect
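HEK293 Trex D2 cells, tetracycline-induced, o/n 30 C 5% CO2; no-wash Ca dye, RT 30–90 min; 10-cycle baseline, 23 nl cpd added, kinetic Ca read 180 s; agonist hits = positive Ca response.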
D2 PAM-2: human D2 receptor positive allosteric modulation; potentiation, % (test concentration not listed); actives 0.23% (n = 360,000); P14416; AID 624464; DiscoveRx D2 beta-arrestin cells, luminescence, 90 min; 100% = 57 uM dopamine signal; in the data active = potentiation above about 50%; inconclusive = mostly about 30% to 49%
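PathHunter D2 cells, attached overnight at 37 deg C, received compound in DMSO plus dopamine at EC20 (50 nM final) for 90 min at 37 deg C. Beta-arrestin recruitment was read as luminescence after 1 h with detection reagent at ambient temperature.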
D2 ag-2: activates the human D2 dopamine receptor. P14416. DiscoveRx PathHunter D2 beta-arrestin, luminescence, 90 min; 100% = 57 uM dopamine signal. activation, % (test concentration not listed). actives 0.084% (n = 360,000). AID 624465; in the data active = activation above about 40%; inconclusive = between about 15% and that limit
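DiscoveRx PathHunter D2 beta-arrestin cells (2,100/well) attached overnight, then compound-stimulated 90 min at 37 C in HBSS/10 mM HEPES/0.1% Tween-20 buffer; beta-galactosidase complementation read by luminescence after 1 h at ambient temperature. Dopamine 57 uM final (EC100) as control.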
Starred values were filed as active, the others as inactive; ? = inconclusive; / = not tested or not shown. The list is not random: actives were taken first. Their share in the collection is about 2.4%.

SMILES	D2 PAM-1	D2 antagonist	D2 ag-1	D2 PAM-2	D2 ag-2
O=C(c1cnccn1)N1CCCC(N2CCN(c3cccc(Cl)c3)CC2)C1 (stereo not given)	-2.8	7.7	36.8*	-19.7	5.2
COc1ccc(S(=O)(=O)N(CC(=O)Nc2ccc3c(c2)OCO3)c2ccc(C)cc2)cc1	-9.8	/	-0.6	/	/
Cc1ccccc1Cn1cc(S(=O)(=O)c2ccc(F)cc2)c(=O)c2cc3c(cc21)OCO3	3.2	/	0.3	/	/
O=C(CC1COc2ccccc2O1)NCc1ccccc1 (stereo not given)	-6.4	3.5	-0.5	-1.9	-2.2
CCOC(=O)C1CCN(C(=O)Cn2nc(C)n3c(cc4c(OC)cccc43)c2=O)CC1	-16.0	/	/	/	/
CC(=O)N1C(C)(C)CC(=NOC(=O)c2ccccc2)CC1(C)C	-0.2	-5.4	-0.3	-1.2	10.4
Nc1c(C(=O)C2CC2)sc2nc(-c3cccs3)cc(C(F)(F)F)c12	-8.3	3.7	35.9*	-12.6	-6.2
CCc1ccccc1NC(=O)Cn1nc2c3cc(F)ccc3n(Cc3cccc(C)c3)cc-2c1=O	-4.2	/	-0.7	/	/
Cc1cccc(C)c1NC(=O)N1C2CCCC1CC(NC(=O)C(C)(C)C)C2 (stereo not given)	13.9	37.5*	0.2	-6.1	0.1
Cc1ccc(NC(=O)[C@@H](c2ccccc2)N2Cc3ccccc3C2=O)cc1F	15.0	/	/	/	/
CN(C)CCOc1ccccc1-c1ccccc1	/	/	/	-14.8	-0.9
COc1cccc(C(=O)NCC(=O)N2CCC3(CC2)NCCc2[nH]cnc23)c1OC	3.8	30.4*	0.5	-3.4	-1.2
COc1ccc(CCNC(=O)c2nc(SCc3ccccc3F)ncc2Cl)cc1OC	-3.9	/	7.5	/	/
O=C(N/N=C/c1cc(Cl)ccc1O)c1ccc(Br)cc1	-26.2	34.1*	0.7	-19.9	0.9
COc1ccc(-n2ncc(C(=O)NCc3ccc4c(c3)OCO4)c2C2CCN(C(=O)OC(C)(C)C)CC2)cc1	-1.4	/	0.0	/	/
CCOC(=O)c1ccc(N2CCN(c3cc(C)ccc3C)CC2)c(NC(=O)Nc2ccccc2)c1	6.0	/	0.3	/	/
O=C(CCCn1cnc([N+](=O)[O-])n1)Nc1cccc(O)c1	6.2	34.7*	2.1	4.4	1.3
CCN(CC(=O)Nc1cc(Cl)ccc1C)C(=O)C1CC1	7.0	55.7*	0.2	-3.0	-0.8
Cc1ccc(N2CCN(S(=O)(=O)c3cc(Br)cc4c3N(C(=O)C3CC3)CC4)CC2C)cc1 (stereo not given)	1.3	/	0.2	/	/
Cc1nc(-c2cccc(S(=O)(=O)N3CCOCC3)c2)cs1	13.9	34.7*	0.2	-3.5	-2.3
COc1ccccc1/C=C1\SC(=S)N(Nc2nc(C)cc(C)n2)C1=O	3.2	-13.2	0.5	-15.1	-1.7
Cc1ccc(-n2ncc(C(=O)NCCc3ccsc3)c2C2CCN(C(=O)OC(C)(C)C)CC2)c(C)c1	-3.3	/	0.7	/	/
CC(C)N1CCc2c(sc(NC(=O)Cc3ccccc3)c2C(N)=O)C1	-19.7	40.1*	0.4	-14.0	-1.4
CCOC(=O)Cn1c(=O)c2c(nc(N3CCOCC3)n2Cc2ccccc2)n(C)c1=O	3.8	/	-0.5	/	/
O=C(NCC1CCCO1)C(=O)NCC(c1ccco1)N1CCN(c2ccccc2)CC1 (stereo not given)	-5.9	20.5	35.5*	-8.3	14.1
SMILES	D2 PAM-1	D2 antagonist	D2 ag-1	D2 PAM-2	D2 ag-2
Cc1ccc(S(=O)(=O)c2cc3c(=O)n4ccccc4nc3n(C)c2=N)cc1C	36.4*	3.6	-0.3	-3.1	-3.0
CC(C)c1ccc(NC(=O)c2cc3c(=O)[nH]c4ccccc4c3n2C)cc1	1.2	/	0.6	/	/
O=[N+]([O-])c1cc(CN2CCN(c3cccc(C(F)(F)F)c3)CC2)c2cccnc2c1O	-22.4	36.3*	-1.1	-23.4	0.1
COc1cccc(NC(=O)C2CCN(S(=O)(=O)c3ccc4c(c3)CC(C)N4C(C)=O)CC2)c1 (stereo not given)	-6.8	17.2	-1.1	-26.4	-1.1
Cc1ccc(SC[C@H](c2ccccc2)N2CCN(C)CCC2=O)cc1	1.4	37.6*	-0.5	-19.5	-3.4
CC(CNC(=O)c1cnn(-c2ccc(F)cc2)c1-n1cccc1)c1ccccc1 (stereo not given)	-3.8	/	1.0	/	/
O=C(O)c1cccc(-n2c(/C=C/c3cccc([N+](=O)[O-])c3)nc3ccccc3c2=O)c1	10.0	10.9	-0.4	1.1	-2.1
CN(CCOc1ccc(Cl)cc1)C(=O)c1ccc(S(=O)(=O)N2CCOCC2)cc1	1.9	6.5	-1.0	-1.0	-3.1
CC(O)CNc1nc2c(c(=O)n(Cc3ccccc3)c(=O)n2C)n1C (stereo not given)	14.5	-19.4	0.5	-7.0	-4.3
CSc1ccc(CN2CCCC(CNC(=O)c3ccc(F)cc3)C2)cc1 (stereo not given)	-13.8	40.7*	0.3	-18.0	0.1
c1ccc(-c2cn3c(n2)SCC3)cc1	30.2*	4.3	-1.1	-18.3	-3.1
CC(NC(=O)c1ccco1)C(=O)NC(C)c1cc(F)c(Cl)cc1Cl (stereo not given)	30.4*	-2.7	1.2	-19.2	-4.6
Cc1cccc(NC(=O)CSc2nc3ccc(NC(=O)c4ccco4)cc3s2)c1	-3.7	/	-0.4	/	/
Cc1csc(/C(=N/OC(=O)c2ccco2)C(N)=O)n1	3.8	41.7*	-0.3	-2.6	-4.3
Cn1c(=O)c(NC2CCCCC2)c2c3c(cccc31)C(=O)c1ccccc1-2	-10.0	59.6*	110.5*	-1.3	4.1
COc1ccccc1/C=C/CN1CCCC(CO)(CCc2ccccc2)C1 (stereo not given)	-19.0	71.4*	0.3	-22.9	3.6
COc1ccc(OC)c(NC(=O)c2ccc(CN3CCc4ccccc4C3)cc2)c1	-20.4	40.9*	0.1	-26.9	-3.0
O=C(Cc1ccccc1)NCCSCc1ccc(Cl)cc1	-6.1	7.6	-0.7	0.3	-4.2
O=C(CSc1nnc(-c2ccccc2)o1)c1ccc2c(c1)OCCO2	6.1	3.2	0.2	-5.1	-0.4
CCOC(=O)N1CCC(N(CCOC)C(=O)Nc2ccc(Cl)cc2)CC1	0.5	-0.8	0.2	-13.9	-8.8
CC(C)[C@H](NC(=O)N1CCn2c1nc1ccccc12)C(=O)N[C@H](C(=O)O)c1ccccc1	9.0	58.0*	-6.2	-25.0	-3.6
CCc1ccccc1NC(=O)Nc1cc(C(=O)NCc2ccc(OC)cc2)ccc1N1CCCC1	5.6	/	/	/	/
S=c1[nH]nc(C2CCCCC2)n1/N=C/c1ccc(Cl)cc1	-4.0	5.0	0.2	-4.3	4.4
Cc1c(-c2ccccc2)n(-c2ccc(Cl)cc2)c2nc3c(c(=O)n(C)c(=O)n3C)n12	-2.5	/	1.0	/	/
COc1ccc(OCc2cccc(C(=O)O)c2)cc1	2.9	34.9*	0.7	-9.4	-0.7
CCN1CCN(S(=O)(=O)c2ccc(Cl)c(C(=O)NC(C)(C)C)c2)CC1	-8.5	30.4*	5.4	-2.6	-4.8
C=CCc1cc(Cl)ccc1OCCNCCCOC	-33.5	37.1*	1.4	-15.6	-1.3
C1=CC2c3ccccc3NC(c3ccncc3)C2C1 (stereo not given)	3.2	-15.9	1.1	70.4*	14.1
Cc1ccc2oc(=O)c3cc(C(=O)NCCCN4CCCC(C)C4)sc3c2c1 (stereo not given)	-17.9	42.8*	-0.2	-32.0	-1.5
